Most compounds without a hit are left out; they make up all but 21% or so of the library.
SARS PLP yeast: qHTS of Yeast-based Assay for SARS-CoV PLP; S. cerevisiae expressing SARS-CoV PLpro, growth rescue; Potency, µM (doses to about 32.9 µM), inactives show at the highest dose activity, positive = growth rescue, hits mostly activators; hit rate 0.19% among 330,000; AID 485353, 2010; further: potency means the concentration at half of the fitted maximal effect; 0% is about no effect; nearly all actives have a fitted effect of over 55% in size
Shiga toxin inh: A qHTS for Small Molecule Inhibitors of Shiga Toxin | hit rate 9.2% among 290,000 | AID 2315, 2010 | inhibition, % at 38.7 µM | Vero cells, Shiga toxin protein synthesis inhibition reporter; in the data active means inhibition mostly above about 28%, no sharp cut-off; inactive means mostly below about 43%; further: 0% is about no effect
Cycloheximide cs: Cycloheximide Counterscreen for Small Molecule Inhibitors of Shiga Toxin; hit rate 12% among 300,000; cell reporter, cycloheximide protein synthesis inhibition counterscreen; max response, %; in the data active means max response mostly above about 13%, no sharp cut-off; inactive means mostly below about 14%; further: read at 38.3 µM for the half of the compounds with a filed dose; 0% is about no effect
Pf growth 96h: Primary qHTS for delayed death inhibitors of the malarial parasite plastid, 96 hour incubation | P. falciparum luciferase reporter growth, 96 h | Potency, µM (highest dose often 28.7 µM), for inactives: at the highest dose activity change, negative = inhibition, most hits filed as inhibitors | hit rate 6.9% among 320,000 | AID 504834, 2011; active means well fitted inhibition curve with a large enough effect; inconclusive means small, poorly fitted or top-dose-only effect, or another doubt; inactive means no such curve, though single readings can be large or run the other way; further: potency means the concentration at half of the fitted maximal effect; on the % scale 0 is the no-effect control and ±100 the full control effect
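Parasite growth measured via integrated firefly luciferase reporter in P. falciparum. Infected erythrocytes at 2% hematocrit, 0.05% parasitemia final were treated 96 hours at 37 C under 5% CO2, and luminescence was read.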
NS1 function inh: qHTS Assay for Inhibitors of Influenza NS1 Protein Function; Potency, µM (top dose mostly 46.1 µM), for the others: top-dose activity, positive = more growth; hit rate 0.4% among 270,000; AID 2326, 2010; further: potency means the concentration at half of the fitted maximal effect; actives are rising curves; nearly all actives have a fitted effect of over 50% in size
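OD600 was taken as the measure of yeast growth restored by compound in an NS1-expressing S. cerevisiae strain. Cells had been washed out of glucose medium and diluted 1:100 into galactose -URA medium, pH 6.0.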
Pf growth 48h: Primary qHTS for delayed death inhibitors of the malarial parasite plastid, 48 hour incubation | P. falciparum luciferase growth in erythrocytes, 48 h | hit rate 5.9% among 310,000 | Potency, µM (titrated, usually from 28.7 µM), for the others: at the highest dose activity change, negative = inhibition, hits mostly inhibitors; active means well fitted inhibition curve with a large enough effect; inconclusive means small, poorly fitted or top-dose-only effect, or another doubt; inactive means no such curve, though single readings can be large or run the other way; further: potency means the concentration at half of the fitted maximal effect; on the % scale 0 is the no-effect control and ±100 the full control effect
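In quantitative HTS format, infected erythrocytes bearing luciferase-reporter parasites were treated for a single generation at 37 C. Luminescence after adding detection reagent served as the growth measure.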
Numbers without * were called inactive. Unless noted, the call rests on the fitted dose curve.

Nc1ccccc1C#Cc1ccccc1 was read as SARS PLP yeast -8%, Shiga toxin inh 88*, Cycloheximide cs 64*, Pf growth 96h 94%, NS1 function inh -10% and Pf growth 48h 166%.
`O=C(NNC(=S)NC(=O)c1cccnc1)c1ccccc1` gave SARS PLP yeast -3%, Shiga toxin inh 23, Cycloheximide cs 12, Pf growth 96h inconclusive, NS1 function inh -29% and Pf growth 48h inconclusive.
`CCCCCCCOc1ccc(OC(=O)c2cccnc2)cc1` gave SARS PLP yeast 7%, Shiga toxin inh -4, Cycloheximide cs -2, Pf growth 96h inconclusive and NS1 function inh 11%.
For CN(c1ccccc1)S(=O)(=O)c1cccc(NC(=O)CN2CCc3ccccc3C2)c1 the results were SARS PLP yeast -9%, Shiga toxin inh -9, Cycloheximide cs 1, Pf growth 96h 10µM* and Pf growth 48h -21%.
`CC(C)(/C=N/NC(=O)CSCc1ccc(Cl)cc1)CCC#N` gave SARS PLP yeast 0%, Shiga toxin inh 10, Cycloheximide cs 21, Pf growth 96h 12%, NS1 function inh 5% and Pf growth 48h -8%.
For O=C(NN=C1CCCC1)c1cc(O)cc(O)c1 the results were SARS PLP yeast 1%, Shiga toxin inh -30, Cycloheximide cs 5, Pf growth 96h inconclusive, NS1 function inh 6% and Pf growth 48h 19%.
`COc1ccc(C(CC(=O)O)NC(=O)c2ccccc2[N+](=O)[O-])cc1` (stereo unspecified) gave SARS PLP yeast 0%, Shiga toxin inh 7, Cycloheximide cs 0, Pf growth 96h 3%, NS1 function inh 0% and Pf growth 48h 27%.
`CC/C(=N/NC(=O)c1ccccc1)c1ccc(OCCN2CCOCC2)cc1` gave SARS PLP yeast 3%, Shiga toxin inh 80*, Cycloheximide cs 70*, Pf growth 96h 49%, NS1 function inh 19% and Pf growth 48h 72%.
`C=CCn1c(C)cc(C(=O)CSc2nnc(Cc3ccccc3)o2)c1C` gave SARS PLP yeast inconclusive, Shiga toxin inh 53, Cycloheximide cs 31*, Pf growth 96h inconclusive, NS1 function inh -105% and Pf growth 48h 7%.
`Nc1nc(CSc2nc3ccccc3s2)nc(N2CCOCC2)n1` gave SARS PLP yeast 0%, Shiga toxin inh 36, Cycloheximide cs 15*, Pf growth 96h 13%, NS1 function inh -2% and Pf growth 48h -2%.
O=C(Nc1cccc(-c2nc3ccccc3s2)c1)c1cc(=O)c2ccccc2o1 was read as SARS PLP yeast -6%, Shiga toxin inh 31*, Cycloheximide cs 14, Pf growth 96h 90%, NS1 function inh 3% and Pf growth 48h 66%.
For Cc1c(-c2ccc(Cl)cc2)oc(=O)c2c(N)n(-c3ccccc3)nc12 the results were SARS PLP yeast -1%, Shiga toxin inh 17, Cycloheximide cs 24*, Pf growth 96h -6%, NS1 function inh 5% and Pf growth 48h 20%.
COc1ccccc1CNC(=O)COC(=O)C1=COCCO1 was read as SARS PLP yeast -3%, Shiga toxin inh -7, Cycloheximide cs -2, Pf growth 96h 5.2µM*, NS1 function inh -2% and Pf growth 48h 4%.
Screening COc1ccc(/C=C/C(=O)c2cc(Br)ccc2OC(=O)c2ccco2)cc1OC returned SARS PLP yeast -6%, Shiga toxin inh 10, Cycloheximide cs 10, Pf growth 96h 20%, NS1 function inh inconclusive and Pf growth 48h 12µM*.
For Cc1oc2c(cc(NS(=O)(=O)c3cccs3)c3ccccc32)c1C(=O)OC(C)C the results were SARS PLP yeast 13%, Shiga toxin inh 26, Cycloheximide cs 12, Pf growth 96h 9.3µM*, NS1 function inh 28% and Pf growth 48h inconclusive.
`COc1ccc(NC(=O)c2ccccc2NC(=O)C2CCCO2)cc1` (stereo unspecified) gave SARS PLP yeast 0%, Shiga toxin inh 49*, Cycloheximide cs 24*, NS1 function inh -2% and Pf growth 48h 126%.
`COc1ccc(C(CNC(=O)c2c(C)nn(Cc3ccc(C)cc3)c2Cl)N2CCOCC2)cc1` (stereo unspecified) gave SARS PLP yeast -10%, Pf growth 96h inconclusive and Pf growth 48h 10µM*.
